Test results as given in the supplement of paper PMC3334620.
Whole data set: some 33,000 sequences, median “E-score (-0.5 to 0.5)” near -0.054, cut for the highest 2% near 0.39. The list comes from a sample in which the highest values are over-represented; it also holds similar and randomly drawn sequences.

Target: Ylr278c (UniProt Q05854)
Assay: PBM E-score (8-mer binding enrichment) (E-score (-0.5 to 0.5)); higher = stronger / more preferred TF binding
Details: protein concentration: 200 nM; construct: GST-DNA-binding domain
Description: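 Universal 'all 10-mer' protein binding microarrays (Agilent AMADID 015681) probed with GST-tagged S. cerevisiae TFs (full-length or DBD) made by in vitro transcription/translation (PURExpress), about 100-200 nM. Bound TF was detected with fluorescent anti-GST. Each ungapped 8-mer (which stands for itself and its reverse complement) is scored by the PBM enrichment score (E-score), a modified Wilcoxon-Mann-Whitney statistic from -0.5 to +0.5, computed with the Universal PBM Analysis Suite. Scale: above 0.35 generally sequence-specific binding.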

Chain of UniProt Q05854 (Q05854 whole entry): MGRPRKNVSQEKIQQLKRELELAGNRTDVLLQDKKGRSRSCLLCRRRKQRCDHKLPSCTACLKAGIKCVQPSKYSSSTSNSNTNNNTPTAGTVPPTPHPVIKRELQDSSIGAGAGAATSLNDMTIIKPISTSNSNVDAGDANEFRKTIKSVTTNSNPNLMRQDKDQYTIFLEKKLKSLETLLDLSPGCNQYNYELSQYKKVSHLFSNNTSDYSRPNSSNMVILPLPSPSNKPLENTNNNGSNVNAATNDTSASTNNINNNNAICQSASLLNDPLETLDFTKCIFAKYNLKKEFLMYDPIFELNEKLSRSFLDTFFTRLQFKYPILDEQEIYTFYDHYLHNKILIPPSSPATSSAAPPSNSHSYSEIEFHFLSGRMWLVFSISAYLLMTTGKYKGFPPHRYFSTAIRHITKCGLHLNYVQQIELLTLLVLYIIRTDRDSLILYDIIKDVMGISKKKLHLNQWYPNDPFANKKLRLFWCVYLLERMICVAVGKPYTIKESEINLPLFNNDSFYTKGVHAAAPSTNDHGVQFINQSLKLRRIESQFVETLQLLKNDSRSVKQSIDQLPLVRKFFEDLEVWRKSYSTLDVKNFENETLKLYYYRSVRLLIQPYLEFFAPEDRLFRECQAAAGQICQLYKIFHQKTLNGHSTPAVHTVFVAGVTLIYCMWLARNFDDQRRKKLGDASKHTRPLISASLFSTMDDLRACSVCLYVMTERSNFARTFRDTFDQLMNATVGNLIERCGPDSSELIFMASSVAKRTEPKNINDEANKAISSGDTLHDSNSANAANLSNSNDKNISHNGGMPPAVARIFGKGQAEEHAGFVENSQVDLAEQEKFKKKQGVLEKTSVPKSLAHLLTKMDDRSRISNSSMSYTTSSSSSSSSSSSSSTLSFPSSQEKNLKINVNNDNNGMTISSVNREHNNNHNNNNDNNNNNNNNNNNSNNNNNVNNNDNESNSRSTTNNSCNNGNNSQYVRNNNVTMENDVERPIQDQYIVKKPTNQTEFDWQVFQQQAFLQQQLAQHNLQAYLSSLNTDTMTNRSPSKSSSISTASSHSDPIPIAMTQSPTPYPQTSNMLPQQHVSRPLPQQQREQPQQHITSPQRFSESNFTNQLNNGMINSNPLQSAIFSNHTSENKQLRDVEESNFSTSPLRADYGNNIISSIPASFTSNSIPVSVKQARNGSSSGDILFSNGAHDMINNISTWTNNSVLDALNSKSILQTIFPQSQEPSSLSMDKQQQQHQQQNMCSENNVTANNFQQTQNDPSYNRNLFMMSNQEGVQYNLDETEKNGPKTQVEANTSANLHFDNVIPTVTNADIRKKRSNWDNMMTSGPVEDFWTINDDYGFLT

Row | Sequence | PBM E-score
1 | CTCAGGAC | -0.159
2 | ACGCGGAG | 0.421
3 | TCCCTTAA | -0.263
4 | AGCTTAAG | -0.229
5 | GGTTTCAC | 0.0826
6 | ATTCTCCC | 0.0768
7 | GGGAACAA | 0.0828
8 | ACCAGTCA | -0.036
9 | ATGAATTA | -0.228
10 | CTTCTAGA | -0.215
11 | TCCTCCGA | 0.43
12 | CCGCCGGC | 0.41
13 | ATGCTTCC | -0.0282
14 | CTAGCGGC | 0.0333
15 | CTGTCGAA | -0.289
16 | ATTCCGAG | 0.445
17 | ACCCGGTA | 0.161
18 | TATCGGCA | 0.264
19 | CTGGCGGC | 0.207
20 | AGGAGTGC | -0.139
21 | GCACTCGC | 0.0715
22 | ATTCGGCC | 0.284
23 | GGAAGTAC | 0.253
24 | AGGAGGCC | -0.164
25 | ACGGGACC | 0.0315

Row | Sequence | PBM E-score
26 | AAGACAGC | -0.0488
27 | CCCCGGGA | 0.378
28 | CGCTCGGA | 0.408
29 | AAAGTCCA | -0.0593
30 | AGCCCGAC | 0.152
31 | CATGCTGC | -0.0378
32 | CGTCCATC | 0.145
33 | CATCCGCC | 0.309
34 | GAGACTAC | 0.0263
35 | ACCCCCGC | 0.266
36 | ATTTCATC | 0.166
37 | CCATTCAC | -0.042
38 | AACCGGCG | 0.361
39 | GCCTCCGA | 0.398
40 | ATGTGGGA | -0.101
41 | ATCTCAAC | -0.00641
42 | ACGTCGGA | 0.385
43 | CCCCCGAC | 0.228
44 | ACTACGCT | -0.0389
45 | GTCCCAGA | -0.235
46 | GCCGGACA | 0.447
47 | ATCCGAAG | 0.301
48 | TACGAGTA | -0.0577
49 | CCCTCAGC | -0.0523
50 | CGGAGGTC | 0.443

Row | Sequence | PBM E-score
51 | AGCGCGTA | -0.109
52 | TCGGATAA | 0.403
53 | ATGACGAG | -0.153
54 | CAACGCCG | 0.318
55 | AGACACTG | -0.321
56 | CGAAAGCG | -0.00844
57 | CTCCGGCA | 0.469
58 | ACCTCCTA | -0.101
59 | CGGATGTC | 0.4
60 | CTCCGTCC | 0.449
61 | GAGGAGCC | -0.0931
62 | ATACCGGG | 0.334
63 | ATGTCCCG | 0.319
64 | ACCGATAA | 0.269
65 | AGAGGTGC | 0.0557
66 | ACTAGCCT | -0.0654
67 | CGGAGGCA | 0.34
68 | CATCACAG | -0.108
69 | TACGCCGA | 0.293
70 | CGACCGGC | 0.248
71 | CATAGCCG | 0.23
72 | AGCTCCTG | -0.0626
73 | AATGCTGC | -0.0877
74 | GCGGAGGA | 0.406
75 | CAGAAATA | 0.0765

Row | Sequence | PBM E-score
76 | ATGGCTGG | -0.209
77 | CGGGCCCG | 0.398
78 | ACGAAAGA | -0.0168
79 | GATACCTA | -0.0272
80 | TAGTCGGA | 0.414
81 | GGGCGAAC | 0.0496
82 | AAAGCACA | -0.103
83 | GGCGCACA | 0.145
84 | CCACGGAC | 0.272
85 | GGGGAATA | 0.141
86 | CATTGCTA | -0.0953
87 | GTCACGGA | 0.401
88 | CGAAAGGC | 0.0796
89 | CGCTCTAG | -0.113
90 | AGGAACTC | 0.0174
91 | TCATCGCA | -0.0812
92 | CCCGGAAC | 0.4
93 | CGATTCCG | 0.396
94 | TAGCCACA | -0.289
95 | ACACAAGA | -0.0979
96 | GACGGAGA | 0.453
97 | CCCGGCGA | 0.326
98 | ATGGTCAC | -0.0597
99 | CGGTCCGA | 0.455
100 | CCAGCTCG | -0.106

Row | Sequence | PBM E-score
101 | CAGTAGCG | 0.0152
102 | CCGATCCA | 0.208
103 | AGTCTTTG | -0.289
104 | CATCCCCG | 0.396
105 | ATCTCCCG | 0.301
106 | CCGCCGTA | 0.354
107 | TCTCGAAA | -0.21
108 | AGATCGGA | 0.43
109 | TATCCCGA | 0.258
110 | CGGAGTAC | 0.462
111 | CGGATTTA | 0.451
112 | CTACCGGA | 0.348
113 | ACATGCTC | -0.0918
114 | CAACTAAA | -0.0258
115 | CCCCGAGC | 0.219
116 | GCACTAGA | -0.16
117 | AACCGGCA | 0.215
118 | ACCGGACA | 0.401
119 | ATATCCGC | 0.38
120 | AGGAATAG | 0.102
121 | CCGCTCCG | 0.444
122 | AGAACCGG | 0.345
123 | CACGCTCC | 0.129
124 | ACGTCTTA | -0.241
125 | CCGGCGGA | 0.456

Row | Sequence | PBM E-score
126 | ACCCCGGG | 0.404
127 | AGGCTCCG | 0.39
128 | GAATGCGC | 0.182
129 | TGTCCTAA | -0.233
130 | ATGAAGCC | 0.0954
131 | ATCCGGAC | 0.424
132 | ACGGATAA | 0.293
133 | AGTCGGCG | 0.215
134 | AATGGTAA | 0.0806
135 | CACTCCAC | -0.139
136 | CGTGCCAA | -0.0693
137 | ACCCTAAA | 0.099
138 | CCGGAAGA | 0.421
139 | TCGATGAA | -0.11
140 | AGTTCGGG | 0.281
141 | ACGGACGG | 0.209
142 | ATACGGTG | 0.0149
143 | TAGGGACA | -0.0143
144 | AGGAACTA | -0.0554
145 | ATTTCCAG | 0.0814
146 | AGCAGGAT | -0.079
147 | ACCGGACT | 0.443
148 | GACTTTCC | 0.137
149 | CATCCGTA | 0.183
150 | ACGGAGCA | 0.344

Row | Sequence | PBM E-score
151 | CTTCAACC | -0.0749
152 | AGGAGCAA | -0.0147
153 | CGTCGCAG | -0.192
154 | CCAGGTCA | -0.253
155 | AGTCGGAC | 0.366
156 | CTGGAGAA | -0.141
157 | CGCCTCCG | 0.398
158 | CCCCGACA | 0.301
159 | CCTCGGCG | 0.359
160 | CGGGAGCA | 0.108
161 | CATGCTAG | -0.256
162 | AAGTCCTG | -0.106
163 | ACCGGAGC | 0.448
164 | CAACCGGC | 0.27
165 | AAATCAGT | 0.0231
166 | CAAGCTGC | -0.103
167 | AATCTCCT | 0.0721
168 | CCGCGGAC | 0.429
169 | CCCCGTGC | 0.295
170 | GATAGTGA | -0.0321
171 | AAATGGTT | -0.0331
172 | GTGACGTA | -0.142
173 | GCCGACGA | 0.248
174 | AGGAGGAC | -0.294
175 | GCCGCGGA | 0.409

Row | Sequence | PBM E-score
176 | CCCTCCGC | 0.259
177 | CGTCCGAC | 0.243
178 | CTTCCGCC | 0.343
179 | CCGTTCCG | 0.402
180 | AAACAGCA | 0.0669
181 | CGACGCAA | 0.114
182 | CTCCGCAA | 0.409
183 | CCGGAACA | 0.442
184 | CAGAATCG | 0.00258
185 | AGCTTCCG | 0.24
186 | CACGGATA | 0.196
187 | TTCAGGAA | -0.0794
188 | AACTCCGA | 0.496
189 | GTCCAAGA | -0.185
190 | AGCTCCAA | -0.207
191 | GTATCGAA | -0.103
192 | CGGCCTTC | 0.394
193 | GGGGAGTA | 0.0376
194 | AATCGGCC | 0.24
195 | CTCCGTTC | 0.394
196 | CAGGATCG | 0.00336
197 | TGTGGAAA | -0.0101
198 | AGTATCAC | -0.0655
199 | CACTCCGA | 0.454
200 | GGGTAACC | -0.0903

Row | Sequence | PBM E-score
201 | GTCTCCGA | 0.417
202 | AATATGAA | 0.0372
203 | CGAAGGCA | -0.0856
204 | ATTTTGGA | 0.168
205 | ATTTCGGC | 0.275
206 | CGGCGGCC | 0.322
207 | AGGAGATA | -0.016
208 | AGGATCCG | 0.226
209 | TCTCTACA | -0.211
210 | AACCGCAC | -0.0338
211 | GTGGCAAC | -0.0372
212 | GGATCGAA | 0.0293
213 | GGGTCCGA | 0.366
214 | ATCGCCGG | 0.421
215 | GACGGAGC | 0.378
216 | AGGAGAGA | -0.136
217 | CGGCGTTA | 0.405
218 | ATATGATA | 0.0821
219 | CAAGTCCC | -0.108
